Hit rate of the full screen: of about 330,000 compounds, about 660 (0.2%) were called active. Only a selection was taken, and actives are over-represented in it overall. Unmarked numbers belong to inactive results.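 The calls were made as follows: active = inhibition of at least 40% at 10 µM in the primary screen; inactive = the rest.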

For the assay, the system named is intestinal alkaline phosphatase [Mus musculus]. Put plainly: mouse intestinal phosphatase enzyme inhibition – biochemical, luminescence, uHTS, primary screen (AID 2806).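 Also: plate controls were DMSO with enzyme for no effect and no enzyme wells for full effect.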 As to conditions: purified mouse IAP, CDP-Star luminescence, 30 min; at 10 µM; active compounds read high.
`CCc1sc(C(=O)N2CCN(CC(=O)Nc3cccc(F)c3)CC2)cc1C`: the inhibition was 6.1%.

With `O=C1CCCN1C(=O)COc1ccc([N+](=O)[O-])cc1`, the inhibition is 2.6%. As for `CCOC(=O)c1c(C)[nH]c(C)c1C(=O)CSc1nc(N)cc(N)n1`, the figure is 2%; as for `COc1ccc(CNC(=O)C2CC(c3ccc(C(F)(F)F)cc3)=NO2)cc1` (configuration not stated), 41.4% (active); as for `CS(=O)(=O)N(CC(=O)NC1CCCC1)Cc1ccc(F)cc1`, 3.3%. On to `CC(C)OC(=O)c1cc(NC(=O)C2C3CCC(O3)C2C(=O)O)cc(C(=O)OC(C)C)c1` (configuration not stated), for which the inhibition was 7.3%. `Cc1c(CC(=O)NCC(=O)NCC(=O)O)c(=O)oc2cc3oc4c(c3cc12)CCCC4`: the inhibition was 3.6%.

Regarding `COc1ccc(OC)c(NC(=O)Cn2c(=O)oc3ccccc32)c1`, the inhibition was -4.3%. As for `O=C(CNS(=O)(=O)c1ccc2c(c1)OCCCO2)N1CCN(c2ccc(F)cc2)CC1`, the figure is -6.2%; as for `O=C1C=C(c2cc(C(F)(F)F)cc(C(F)(F)F)c2)C[C@@H](c2ccc3c(c2)OCO3)C1`, 13.5%; as for `CSCCC1NC2(C(=O)Nc3ccc(Cl)cc32)[C@@H]2C(=O)N(C3CCCC3)C(=O)[C@H]12` (some centres not stated), 3.1%.

Turning to `CC(=O)Nc1c2c(nn1-c1cccc(C)c1)CSC2`, the inhibition was 9.8%. As for `COC(=O)c1cc(NC(=O)c2nn(C)c(=O)c3ccccc23)cc(C(=O)OC)c1`, the figure is -11.6%. Then `COC(=O)CN(c1nc(C)c(Cl)c(OC)n1)S(=O)(=O)c1ccc(C)cc1`, with 0.2%. `CCCC(=O)Nc1ccc(C(=O)NCCCn2ccnc2)cc1`: the inhibition is -4.6%. Then `CC(C)Oc1ccc(CN2CCC(n3nccc3NC(=O)c3cccnc3)CC2)cc1`, with -5.5%; and `Cc1nn(C)c(C(=O)NNC(=S)NC2CCCCC2)c1Cl`, with 16.2%; and `CCC(=O)Nc1ccc(-c2ccc(N3CCCCC3)nn2)cc1`, with 6.7%.

Consider `O=C(c1cc2ccccc2o1)N1CCN(S(=O)(=O)c2ccc(Cl)s2)CC1`, for which the inhibition is -5.4%.

In the case of `CCCCN(C)CCNC(=O)C1CCCN(S(=O)(=O)c2cccc3nsnc23)C1` (configuration not stated), the inhibition was 4.9%. As for `O=C(Nc1cccc2ccccc12)c1onc2c1CCCC2`, the figure is 3%; as for `CC(=O)c1c(C)n([O-])c2ccccc2[n+]1=O`, 0.9%; as for `Cc1nc2sccn2c(=O)c1S(=O)(=O)NCCc1ccccc1`, -1.1%. For the compound `CCc1ccc(N(CC)c2ncnc3nc[nH]c23)cc1`, the inhibition is 7.5%. Then `O=C1N[C@H](Cc2ccccc2)C(=O)N[C@H]1Cc1cn(S(=O)(=O)c2ccccc2)c2ccccc12`, with -8%; and `Cc1[nH]c2ccccc2c1-c1ccc(Cl)nn1`, with 4.1%. As for `CCN(c1ccccc1)S(=O)(=O)c1ccc(N)cc1`, the figure is -11.2%; as for `CN(c1ccccc1)S(=O)(=O)c1ccc2[nH]c(=O)[nH]c2c1`, 6.6%. As for `COc1ccc(NC(=O)C2CCC(CNc3c(N4CCCCC4)c(=O)c3=O)CC2)c(OC)c1` (configuration not stated), the figure is -14.9%; as for `CC1=C(C)C(=O)OC(C(C)C2CCC3C4CC=C5CC(OC6OC(COC7OC(CO)C(O)C(O)C7O)C(O)C(O)C6O)CC(O)C5(C)C4CCC23C)C1` (configuration not stated), 9.3%.

Turning to `CCc1nc2nc(C)c(NS(=O)(=O)c3ccc4c(c3)CCCC4)c(=O)n2[nH]1`, the inhibition was 8.4%.

For `COc1ccc(N2CCN(S(=O)(=O)c3cc4c5c(c3)C(C)C(=O)N5CCC4)CC2)cc1` (configuration not stated), the inhibition was -7.1%. As for `CCNc1c(NS(=O)(=O)c2ccc(C3CCCCC3)cc2)c(=O)oc2ccccc12`, the figure is 6%. As for `O=C(CCCN1C(=O)/C(=C/c2cccs2)SC1=S)Nc1ccc(O)cc1`, the figure is 10.9%; as for `CC[C@]1(O)C[C@@H]2CN(CCc3c([nH]c4ccccc34)[C@@](C(=O)OC)(c3cc4c(cc3OC)N(C)[C@H]3[C@@](O)(C(=O)OC)[C@H](OC(C)=O)[C@]5(CC)C=CCN6CC[C@]43[C@@H]65)C2)C1`, -16.7%; as for `C=CC1C(OC2OC(CO)C(O)C(O)C2O)OC=C(C(=O)OC)C1CC1CC(=O)CC(CC(=O)CCc2ccc(O)cc2)O1` (configuration not stated), 6.5%.

Consider `COc1cccc2[nH]c(C(=O)NCCc3ccccc3)cc12`, for which the inhibition is -19.5%. As for `CC(=O)Nc1ccc(NC(=O)C(NS(=O)(=O)c2ccc3c(c2)OCCO3)C(C)C)cc1` (configuration not stated), the figure is 3.4%; as for `Cc1ccc(Cc2cnc(N)s2)o1`, 50.5% (active); as for `Cc1ccccc1C(OCCN(C)C)C1CCCCC1` (configuration not stated), -6%. As for `CCN(c1ccccc1)S(=O)(=O)c1ccc2[nH]c(=O)[nH]c2c1`, the figure is 52.1% (active); as for `Cc1ccccc1CN1CCC(C(=O)Nc2ccc(Oc3cccnc3)cc2)CC1`, -39.6%; as for `CCn1c(CSc2nncn2-c2ccc(OC)cc2)nc2cc(S(=O)(=O)N(C)C)ccc21`, 6.6%. For `Cc1ccc(C)c(NC(=O)CSc2nc3c(oc4ccccc43)c(=O)n2-c2ccccc2)c1`, the inhibition was 2.2%.

With `CCCCC(=O)Nc1ccc2c(c1)C(=O)NC2=O`, the inhibition was 7%. Then `Cc1ccc(-c2nnn(CC(=O)N(CCO)C(C(=O)NC(C)(C)C)c3ccncc3)n2)cc1` (configuration not stated), with -1.3%; and `CCc1nnc(SCc2cccc(F)c2)nc1CC`, with 4.4%. Then `Cc1cc(C)c(S(=O)(=O)NCCCN2CCOCC2)cc1Br`, with 6.6%; and `O=C1N[C@@H](Cc2ccccc2)C(=O)N2[C@H]1C[C@]1(Br)c3ccccc3N(S(=O)(=O)c3ccccc3)[C@H]21`, with 5.7%. Then `O=C(O)C1OC(C(=O)O)C2C1C(F)(F)C2(F)F` (configuration not stated), with -3.4%; and `C=CCNC(=S)NNC(=O)COc1c(Cl)cc(Cl)cc1Cl`, with 2.2%; and `OCC[C@H]1C[C@@H](O)[C@H](O)[C@@]2(OCCc3ccccc32)O1`, with 8.9%.

Take `Cc1c(NC(=O)C(=O)N/N=C/c2cccs2)c(=O)n(-c2ccccc2)n1C`: the inhibition was 5.7%.

For `Brc1cnc(N2CCCC2)nc1N1CCCCC1`, the inhibition was 1.2%.

Turning to `Cc1cc(C)c(C)c(S(=O)(=O)N[C@@H](C)C(=O)OC(C)C(=O)NC(N)=O)c1C` (some centres not stated), the inhibition was -4.2%. As for `CCCCCCCCCOC1OC(CO)C(O)C(O)C1NC(C)=O` (configuration not stated), the figure is 3.6%.

For the compound `C=CCC(NC(=O)Cc1ccccc1)C(=O)NCCC` (configuration not stated), the inhibition was -3.3%. Then `CCCCNc1ccc(C(=O)Nc2cccc(C)n2)cc1[N+](=O)[O-]`, with 15.5%; and `CCOC(=O)/C(N=Nc1cc(C(=O)O)cc(C(=O)O)c1)=C(\O)CCl`, with -0.2%. Take `COc1cc(/C=N\Nc2nc(-c3cccs3)c(NC(C)=O)s2)ccc1O`: the inhibition was 41% (active). With `CC(=O)N1c2ccc(S(=O)(=O)N3CCC(C(=O)NC4CCCC(C)C4C)CC3)cc2CC1C` (configuration not stated), the inhibition was -23.1%. As for `CC(C)NC(=S)Nc1cccc2cnccc12`, the figure is 9.6%; as for `O=C(NCCOc1cccnc1)c1ccc(OC2CCN(Cc3ccccn3)CC2)cc1`, 4.2%; as for `COc1ccc(OC)c(-n2c(-c3ccn[nH]3)n[nH]c2=S)c1`, -6.5%. Turning to `COc1ccc(OCCCC(=O)OC(C)C(=O)Nc2ccccc2[N+](=O)[O-])cc1` (configuration not stated), the inhibition was 1.5%. Take `N#CC(C(N)=O)=C1CCC2(CC1)OCCCCO2`: the inhibition is -8.3%. As for `O=C(O)c1ccccc1OCc1ccccc1Cl`, the figure is 6.6%. As for `Cn1cnc([N+](=O)[O-])c1Sc1n[nH]c(N)n1`, the figure is 7.9%; as for `O=C(COc1ccccc1[N+](=O)[O-])N/N=C/c1ccc[nH]1`, 9.7%. As for `Fc1ccccc1/C=C1\CCCC2=C1Nc1ncnn1C2c1ccccc1F` (configuration not stated), the figure is 0%.

With `CCN(CC)C(=O)CS(=O)CC(=O)Nc1cc(OCCOC)c(Cl)cc1Cl` (configuration not stated), the inhibition was -1.1%. Then `O=C1/C(=C\c2ccccc2Cl)SC(=S)N1CCC(=O)N1CCCc2ccccc21`, with 23.1%; and `COc1cc(/C=N\NC(=O)C2C(=O)NCC2c2ccccc2)cc(OC)c1O` (configuration not stated), with 11.4%; and `COc1cc(/C=N/NC(=O)CCc2n[nH]c(=O)[nH]c2=O)ccc1O`, with -0.9%. As for `C[C@H](NC(=O)[C@@H]1Cc2ccccc2CN1C(=O)OC(C)(C)C)C(=O)NC1CCCC1`, the inhibition was -2.7%.

Take `O=C(c1ccc(Cl)cc1)N1N=C(c2ccccn2)CC1(O)C(F)(F)F` (configuration not stated): the inhibition was -4%. As for `Cn1c2c(c(=O)n(C)c1=O)C1c3ccccc3OCC1C(C)(C)O2` (configuration not stated), the figure is 8.7%. On to `O=C(CS(=O)(=O)c1ccccc1)Nc1ccc(S(=O)(=O)Nc2ccccn2)cc1`, for which the inhibition was 6.7%. Then `Cc1ccccc1OCC(=O)N(Cc1cccc(F)c1)C1CCS(=O)(=O)C1` (configuration not stated), with -3.3%. As for `CC(=O)N1CC[n+]2c(-c3ccc([N+](=O)[O-])cc3)csc21`, the figure is 7.9%; as for `Cc1ccc2c(c1)NC(=O)[C@@]1(C)[C@@H](c3ccccc3)[C@H]3COc4ccc(Cl)cc4[C@@H]3N1C2=O`, -2.6%. Regarding `COc1cccc(N(C(=O)CNC(=O)c2ccco2)C(C(=O)NC2CCCCC2)c2cccnc2)c1` (configuration not stated), the inhibition is -11.8%.

In the case of `O=C(COC(=O)c1cnccn1)Nc1ccc(Cl)cc1C(F)(F)F`, the inhibition was 4.7%. As for `CC(=O)Nc1ccc(NS(=O)(=O)c2ccc3c(c2)NC(=O)CC(=O)N3)cc1`, the inhibition is 1.9%. Then `Cc1ccccc1CN1C[C@@H]2C[C@@H](c3ccc4nsnc4c3)N3CCC[C@@]23C1=O`, with 4%. Then `CCOc1ccc(NC(=O)COC(=O)C2CCC(=O)N2)c([N+](=O)[O-])c1` (configuration not stated), with 1%; and `CCOC(=O)c1cc(-c2ccccc2C)n(Cc2cc(C)no2)n1`, with -6.2%; and `CCNC(=O)N1CCN(S(=O)(=O)c2ccc3c(c2)OCCCO3)CC1`, with -17.6%. As for `CC(=O)Nc1ccc(S(=O)(=O)Nc2cc(C)cn(Cc3ccc(C)cc3)c2=O)cc1`, the figure is 4.9%; as for `Nc1ccc2nc3c(=O)[nH]c(=S)[nH]c3nc2c1`, 70.9% (active); as for `CC(NC(=O)c1ccccc1C(=O)O)c1ccc(-n2ccnc2)cc1` (configuration not stated), 0.1%.

As for `COc1ccccc1-n1cn[nH]c1=S`, the inhibition was 1.9%. As for `O=[N+]([O-])c1ccc(N2CCNCC2)cc1NCc1cccnc1`, the figure is 3%; as for `Cc1ccc(N2C(=O)c3ccccc3C2(O)c2ncc[nH]2)cc1` (configuration not stated), -9%. As for `Fc1ccc(Nc2nnns2)cc1`, the figure is 7.1%.

In the case of `CCOc1ccc(N2C(=O)CN(c3cccc4ccccc34)C2=S)cc1`, the inhibition is -14.2%. As for `CCC(=O)c1ccc(OCC(=O)OCC(=O)N2CCc3ccccc3C2)cc1`, the figure is 2.5%; as for `COC(C[C@@H]1O[C@@H]1C(=O)[C@@H](C)OCc1ccccc1)OC`, 2.7%; as for `CCc1ccc(Nc2ncc3c(n2)CC(c2ccco2)CC3=O)cc1` (configuration not stated), 41.4% (active). Take `Cc1n[nH]c(=O)c2c(NC(=O)CSc3ccccc3F)oc(C)c12`: the inhibition was -5.6%. As for `Cc1nc(C(=O)N2CCCC(C(=O)c3ccc(Cl)cc3)C2)cs1` (configuration not stated), the figure is 0.3%; as for `OCC(O)CN(c1ccccc1)c1ccccc1` (configuration not stated), 0.3%.

Values taken from PubChem BioAssay AID2806 (Sanford-Burnham Center for Chemical Genomics, 2010).
